# Source: PubChem BioAssay
# Calls of active or inactive are those of the source. Unless noted, the rule behind the calls is not given here.
# Assays:
# [1] = resazurin metabolic signal in HepG2 cells – cell-based, resazurin fluorescence, 24 h, PK04 Diversity Set, profiling panel (AID 1172); details: HepG2 viability, higher = more signal
# [2] = budding yeast growth changes without added modifier – OD600, strain BY4716, 24 h, basal condition, primary screen (AID 1173); details: S. cerevisiae BY4716 growth, OD600, 24 h; higher = more signal, called active from +8 up or from −8 down
# [3] = viability profiling in MM1S myeloma cells – cell-based, resazurin fluorescence, basal, 24 h, PK04 Diversity Set, profiling panel (AID 1174); details: higher = more signal, called active from +8 up or from −8 down;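 note: MM1S multiple myeloma cell line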
# [4] = molecular target: Dihydroorotate dehydrogenase (quinone), mitochondrial (Plasmodium falciparum (isolate 3D7)) (UniProt Q08210); experiment: inhibition of P. falciparum DHODH – biochemical, C-terminal His tag, absorbance 600 nm, primary screen (AID 1175); details: PfDHODH enzyme, DCIP absorbance 600 nm; higher = more signal, called active from +8 up or from −8 down;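 note: recombinant parasite enzyme with a five histidine tag at its C terminus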
# Sequence of Dihydroorotate dehydrogenase (quinone), mitochondrial (Plasmodium falciparum (isolate 3D7)) (Q08210 whole entry, looked up): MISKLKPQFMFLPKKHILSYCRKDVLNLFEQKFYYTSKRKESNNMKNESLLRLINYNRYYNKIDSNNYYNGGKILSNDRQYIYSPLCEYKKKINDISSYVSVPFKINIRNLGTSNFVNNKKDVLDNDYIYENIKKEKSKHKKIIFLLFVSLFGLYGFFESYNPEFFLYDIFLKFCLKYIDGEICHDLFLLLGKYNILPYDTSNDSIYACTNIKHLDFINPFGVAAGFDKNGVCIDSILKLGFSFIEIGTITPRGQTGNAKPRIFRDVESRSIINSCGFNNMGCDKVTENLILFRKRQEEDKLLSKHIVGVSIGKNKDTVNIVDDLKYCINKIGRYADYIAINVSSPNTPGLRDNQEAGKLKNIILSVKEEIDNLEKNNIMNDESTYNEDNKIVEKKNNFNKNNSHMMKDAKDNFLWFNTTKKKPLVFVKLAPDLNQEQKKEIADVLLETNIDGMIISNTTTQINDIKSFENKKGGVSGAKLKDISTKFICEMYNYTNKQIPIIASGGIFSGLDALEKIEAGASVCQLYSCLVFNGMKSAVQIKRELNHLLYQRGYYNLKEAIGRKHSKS
# [5] = inhibition of PAO1 biofilm formation – strain PAO1, LB-PBS medium, absorbance 600 nm, primary screen (AID 1176); details: P. aeruginosa PAO1 growth/biofilm, A600, 12 h; higher = more signal
# [6] = growth modulation of vineyard yeast isolate – strain RM11-1a, OD600, basal, 24 h, primary screen (AID 1177);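 note: cultures grown under basal conditions with no added stressor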; details: S. cerevisiae RM11-1a growth, OD600, 24 h; higher = more signal, called active from +8 up or from −8 down
# [7] = growth of efflux-deficient E. coli DRC39 – strain DRC39, OD650, 24 h, E. coli filamentation inducers, primary screen (AID 1178);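 note: growth measured as culture turbidity by optical density at 650 nm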; details: E. coli DRC39 acrAB, higher = more signal, called active from +8 up or from −8 down
# [8] = growth of efflux-deficient E. coli DRC39 – strain DRC39, OD650, 48 h, E. coli filamentation inducers, primary screen (AID 1179);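 note: screen aims at cell division blockers that make cells filament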; details: E. coli DRC39 delta-acrAB growth, higher = more signal, called active from +8 up or from −8 down
# [9] = viability profiling in RPMI8226 myeloma cells – cell-based, resazurin fluorescence, basal, 24 h, PK04 Diversity Set, profiling panel (AID 1180); details: higher = more signal;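 note: RPMI8826 multiple myeloma cell line at 5000 cells per well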
# [10] = molecular target: E3 ubiquitin-protein ligase XIAP (Homo sapiens) (UniProt P98170); experiment: small molecules binding XIAP protein – biophysical, small-molecule microarray, fluorescence 635 nm, primary screen (AID 1181); details: higher = more signal;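 note: score merges 667 nm emission and signal to noise over triplicate slides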
# Sequence of E3 ubiquitin-protein ligase XIAP (Homo sapiens) (P98170 whole entry, looked up, the tested form may be a part): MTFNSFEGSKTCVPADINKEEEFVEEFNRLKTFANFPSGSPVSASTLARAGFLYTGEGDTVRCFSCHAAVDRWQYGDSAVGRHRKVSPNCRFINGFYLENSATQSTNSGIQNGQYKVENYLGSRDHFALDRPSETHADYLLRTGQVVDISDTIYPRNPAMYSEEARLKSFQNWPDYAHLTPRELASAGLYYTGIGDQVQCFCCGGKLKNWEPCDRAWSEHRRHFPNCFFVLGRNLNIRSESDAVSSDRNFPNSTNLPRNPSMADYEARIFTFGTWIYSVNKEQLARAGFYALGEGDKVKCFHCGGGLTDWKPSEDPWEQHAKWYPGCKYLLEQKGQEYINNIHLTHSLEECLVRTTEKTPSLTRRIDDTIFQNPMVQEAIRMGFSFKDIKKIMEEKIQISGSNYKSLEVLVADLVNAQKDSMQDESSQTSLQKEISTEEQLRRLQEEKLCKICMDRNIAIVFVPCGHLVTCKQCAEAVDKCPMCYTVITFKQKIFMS
# [11] = system: XIP peptide (Xip251-270) binding; experiment: XIP fragment 251-270 binding compounds – biochemical, small-molecule microarray, fluorescence 635/667 nm, 0.1 µg/mL protein, primary screen (AID 1182); details: fluorescent protein binding, 635 nm, higher = more signal, called active from +8 up or from −8 down
# XIP peptide (Xip251-270) = experiment: compounds binding XIP fragment 251-270 – biochemical, small-molecule microarray, fluorescence 635/667 nm, 0.5 µg/mL protein, primary screen (AID 1183); details: fluorescence 635 nm, higher = more signal
# [12] = blood-stage malaria parasite viability loss – strain 3D7, DAPI fluorescence, 100 nL, primary screen (AID 1184);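 note: parasites grown inside human red blood cells in medium with human serum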; details: P. falciparum 3D7 growth, 3 d, higher = more signal
# [13] = molecular target: Homeobox protein Hox-A13 (Mus musculus) (UniProt Q62424); experiment: disruptors of Hoxa13 oligonucleotide interaction – biochemical, fluorescence polarization, labeled oligonucleotide, primary screen (AID 1185); details: Hoxa13:DNA binding, 15 min, higher = more signal, called active from +8 up or from −8 down
# Sequence of Homeobox protein Hox-A13 (Mus musculus) (Q62424 whole entry, looked up): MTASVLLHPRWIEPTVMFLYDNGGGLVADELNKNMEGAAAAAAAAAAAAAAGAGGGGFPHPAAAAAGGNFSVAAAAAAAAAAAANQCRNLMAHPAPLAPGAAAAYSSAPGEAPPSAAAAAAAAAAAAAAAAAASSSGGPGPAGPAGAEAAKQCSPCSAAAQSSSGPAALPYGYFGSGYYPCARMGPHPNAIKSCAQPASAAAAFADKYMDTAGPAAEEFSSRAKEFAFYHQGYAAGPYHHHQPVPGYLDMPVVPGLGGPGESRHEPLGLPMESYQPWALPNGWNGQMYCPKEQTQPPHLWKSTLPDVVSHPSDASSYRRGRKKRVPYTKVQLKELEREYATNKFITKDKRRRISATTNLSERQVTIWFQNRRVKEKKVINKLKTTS
# [14] = blockers of DNA damage checkpoint Chk1 activation – imaging, HeLa, hydroxyurea, phospho-Chk1 antibody, percent positive cells, primary screen (AID 1186); details: hydroxyurea-induced phospho-Chk1 immunofluorescence imaging, higher = more signal
# [15] = blockers of DNA damage checkpoint Chk1 activation – imaging, HeLa, hydroxyurea, phospho-Chk1 nuclear intensity, primary screen (AID 1187); details: hydroxyurea-induced phospho-Chk1 immunofluorescence imaging, higher = more signal
SMILES,z-score [1],z-score [2],z-score [3],composite z-score [4],z-score [5],z-score [6],z-score [7],z-score [8],z-score [9],composite z-score [10],composite z-score [11],composite z-score (XIP peptide (Xip251-270)),z-score [12],z-score [13],z-score [14],z-score [15]
C[N+](C)(C)CCCC[C@@H]1NC(=O)[C@H]2C[C@@H](C(=O)NCCCCCCN)[C@@H](c3ccc(O)cc3)N2C1=O,-0.132,0.252 (inactive),0.99 (inactive),0.302 (inactive),-0.515 (inactive),1.18 (inactive),-0.231 (inactive),-0.185 (inactive),0.976,-0.0286,-0.465 (inactive),0.825,-0.104,-1.61 (inactive),0.181 (inactive),0.0555 (inactive)
CCOC(=O)c1ccc(NC(=O)O[C@H]2[C@H](OC(=O)Nc3ccc4c(c3)OCO4)[C@@H](OC(=O)Nc3ccc4c(c3)OCO4)[C@@H](OC)O[C@@H]2CO)cc1,-0.741,1.1 (inactive),-0.849 (inactive),0.0737 (inactive),2.08 (inactive),2.29 (inactive),1.04 (inactive),-0.0515 (inactive),-0.836,0.519,1.15 (inactive),0.894,-2.42,-8.16 (active),-0.301 (inactive),-0.0975 (inactive)
C=CCC(OC(C)=O)[C@@H]1[C@@H](N(Cc2cccc3ccccc23)C(=O)Cc2ccc(OC)cc2)c2cc(OCCCO)ccc2N1C(=O)c1ccc2ccccc2n1 (some centres undefined),0.602,0.0243 (inactive),-0.415 (inactive),-0.175 (inactive),-0.145 (inactive),-0.212 (inactive),0.884 (inactive),0.284 (inactive),0.0309,0.343,1.24 (inactive),-0.248,-2.54,-2.7 (inactive),-2.34 (inactive),-1.44 (inactive)
CCCCCCc1nc(C2CC2)cc2c1[Si](C(C)C)(C(C)C)OC2,-0.621,0.436 (inactive),0.0766 (inactive),-2.54 (inactive),-0.227 (inactive),-0.431 (inactive),-0.423 (inactive),-0.606 (inactive),-0.584,-0.206,-0.18 (inactive),0.259,-1.47,0.321 (inactive),-0.186 (inactive),-0.0437 (inactive)
O=C1OCC=C[C@H]2OC34C=CCN(Cn5nnc6ccccc65)C(=O)[C@H]3N(CCCO)C(=O)[C@@H]4[C@@H]12 (some centres undefined),-0.281,-0.68 (inactive),-0.319 (inactive),-2.85 (inactive),-0.0684 (inactive),-0.0325 (inactive),-1.4 (inactive),-1.1 (inactive),-0.509,-0.105,0.206 (inactive),0.155,-1.88,-1.9 (inactive),-0.242 (inactive),-0.228 (inactive)
CCCCO[C@H]1C[C@H]2C(I)=C[C@@H]1C(=O)[C@]21CO1,-0.0876,-8.45 (active),-0.67 (inactive),-0.0864 (inactive),0.0481 (inactive),-1.31 (inactive),-0.814 (inactive),-1.05 (inactive),-0.0824,-0.255,-0.178 (inactive),0.08,1.06,-1.07 (inactive),0.187 (inactive),-0.0533 (inactive)
COc1ccc([Si](C)(C)[C@@H]2[C@@H](CC(=O)N(CCO)Cc3ccccc3)O[C@]3(C(=O)N(c4ccccc4)c4ccccc43)[C@H]2C)cc1,-2.66,-1.74 (inactive),-5.11 (inactive),0.818 (inactive),1.26 (inactive),0.525 (inactive),1.21 (inactive),1.1 (inactive),-5.53,-0.112,0.153 (inactive),0.38,-2.54,-5.59 (inactive),-1.11 (inactive),-0.327 (inactive)
CC(C)(C)OC(=O)CC[C@@]1(C(=O)NCc2ccccc2)N=C(c2ccc(OCCCO)cc2)O[C@@H]1c1ccccc1N=[N+]=[N-],-0.409,0.381 (inactive),-1.36 (inactive),1.45 (inactive),1.2 (inactive),1.99 (inactive),2.98 (inactive),0.914 (inactive),-0.362,0.23,-0.208 (inactive),0.759,-2.1,-1.44 (inactive),-0.347 (inactive),0.14 (inactive)
CCCCCCCCCCC(O)C1C=CC2C(=O)N(C)C(=O)C2N1NC(=O)OC(C)(C)C (centres undefined),-5.01,-5.22 (inactive),-4.74 (inactive),1.1 (inactive),0.0337 (inactive),1.05 (inactive),-0.235 (inactive),-1.45 (inactive),-5.64,0.109,0.0658 (inactive),0.502,-0.451,-2.93 (inactive),1.91 (inactive),1.4 (inactive)
